Source: paper PMC5540273 (PLoS ONE, 2017)

Legend:
Settings in all cases: concentration: 1 μM,replicates: in singlicate; n = 1
[1] = system: MAPKAPK5
[2] = system: MARK1
[3] = system: MARK2
[4] = system: MARK3
[5] = system: MARK4
[6] = system: MAST1
[7] = system: T1, MEK1
T1 construct: gene MAP2K1

[8] = system: T2, MEK2
T2 construct: gene MAP2K2

[9] = system: T3, MEK3
T3 construct: gene MAP2K3

[10] = system: T4, MEK4
T4 construct: gene MAP2K4
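Further: KINOMEscan kinase panel screen.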

CCN1CCN(CCCC(=O)Nc2n[nH]c3nc(-c4ccc(O)cc4)c(Br)cc23)CC1 [SB-731579]
%Inh [1]: 0% | %Inh [2]: 35% | %Inh [3]: 20% | %Inh [4]: 0% | %Inh [5]: 14% | %Inh [6]: 65% | %Inh [7]: 0% | %Inh [8]: 0% | %Inh [9]: 15% | %Inh [10]: 0%

O=C(Nc1cccc(C(F)(F)F)c1)c1cccc(Oc2ccc3nccn3n2)c1
%Inh [1]: 51% | %Inh [2]: 0% | %Inh [3]: 2% | %Inh [4]: 9% | %Inh [5]: 100% | %Inh [6]: 0% | %Inh [7]: 0% | %Inh [8]: 8% | %Inh [9]: 6% | %Inh [10]: 31%

Nc1nccc(-c2ccc3c(N)n[nH]c3c2)n1 [GSK1034945]
%Inh [1]: 0% | %Inh [2]: 0% | %Inh [3]: 0% | %Inh [4]: 0% | %Inh [5]: 7% | %Inh [6]: 0% | %Inh [7]: 0% | %Inh [8]: 0% | %Inh [9]: 0% | %Inh [10]: 8%

COC(=O)c1cccc(NC(=O)NC2CCN(c3ccnc(Nc4cc(OC)c(OC)c(OC)c4)n3)C2)c1 (stereo not drawn) [GSK1379767]
%Inh [1]: 0% | %Inh [2]: 0% | %Inh [3]: 0% | %Inh [4]: 0% | %Inh [5]: 7% | %Inh [6]: 15% | %Inh [7]: 0% | %Inh [8]: 17% | %Inh [9]: 0% | %Inh [10]: 26%

Cc1ccc(Nc2ccnc(Nc3ccc4c(c3)CS(=O)(=O)C4)n2)cc1O.Cl [GW579362]
%Inh [1]: 0% | %Inh [2]: 0% | %Inh [3]: 17% | %Inh [4]: 0% | %Inh [5]: 5% | %Inh [6]: 0% | %Inh [7]: 84% | %Inh [8]: 62% | %Inh [9]: 92% | %Inh [10]: 90.9%

NC(=O)Nc1sc(-c2ccc(F)cc2)cc1C(N)=O [GW789449]
%Inh [1]: 0% | %Inh [2]: 0% | %Inh [3]: 8% | %Inh [4]: 0% | %Inh [5]: 1% | %Inh [6]: 46% | %Inh [7]: 30% | %Inh [8]: 40% | %Inh [9]: 83% | %Inh [10]: 24%

O=C(Nc1ccccc1)c1cccc(Oc2ccc3nccn3n2)c1
%Inh [1]: 4% | %Inh [2]: 0% | %Inh [3]: 6% | %Inh [4]: 0% | %Inh [5]: 10% | %Inh [6]: 0% | %Inh [7]: 0% | %Inh [8]: 6% | %Inh [9]: 13% | %Inh [10]: 0%

C[C@@H]1CNc2c(sc3ccc4nc(-c5ccc(O)cc5)ccc4c23)C(=O)N1
%Inh [1]: 99.9% | %Inh [2]: 26% | %Inh [3]: 7% | %Inh [4]: 17% | %Inh [5]: 17% | %Inh [6]: 48% | %Inh [7]: 1% | %Inh [8]: 23% | %Inh [9]: 51% | %Inh [10]: 0%

Cn1ccc2ncnc(Oc3ccc(NC(=O)Nc4cncc(C(F)(F)F)c4)c(Cl)c3)c21
%Inh [1]: 0% | %Inh [2]: 0% | %Inh [3]: 23% | %Inh [4]: 0% | %Inh [5]: 11% | %Inh [6]: 6% | %Inh [7]: 0% | %Inh [8]: 0% | %Inh [9]: 0% | %Inh [10]: 1%

FC(F)(F)c1cc(Br)cc(Nc2nccc(-c3cnn4ncccc34)n2)c1 [GW810578]
%Inh [1]: 0% | %Inh [2]: 0% | %Inh [3]: 0% | %Inh [4]: 0% | %Inh [5]: 0% | %Inh [6]: 45% | %Inh [7]: 3% | %Inh [8]: 14% | %Inh [9]: 90.3% | %Inh [10]: 21%

CC(C(=O)NC1CCN(c2ccnc(Nc3ccc(F)cc3)n2)C1)c1ccc(Cl)cc1 (stereo not drawn) [GSK1379713]
%Inh [1]: 18% | %Inh [2]: 0% | %Inh [3]: 0% | %Inh [4]: 0% | %Inh [5]: 1% | %Inh [6]: 11% | %Inh [7]: 0% | %Inh [8]: 0% | %Inh [9]: 0% | %Inh [10]: 10%

COc1cc2ncn(-c3cc(OCC4CCCCC4)c(C(N)=O)s3)c2cc1OC [GSK204559]
%Inh [1]: 0% | %Inh [2]: 14% | %Inh [3]: 1% | %Inh [4]: 0% | %Inh [5]: 26% | %Inh [6]: 0% | %Inh [7]: 0% | %Inh [8]: 0% | %Inh [9]: 9% | %Inh [10]: 13%

CCOC(=O)N1CCC(n2cnc(-c3ccc(F)cc3)c2-c2ccnc(N)n2)CC1 [SB-219952]
%Inh [1]: 13% | %Inh [2]: 15% | %Inh [3]: 17% | %Inh [4]: 0% | %Inh [5]: 28% | %Inh [6]: 2% | %Inh [7]: 3% | %Inh [8]: 27% | %Inh [9]: 45% | %Inh [10]: 18%

Cc1ccn2nc(-c3ccc(F)cc3)c(-c3ccncc3)c2c1.Cl [GW457859]
%Inh [1]: 0% | %Inh [2]: 0% | %Inh [3]: 0% | %Inh [4]: 0% | %Inh [5]: 0% | %Inh [6]: 64% | %Inh [7]: 0% | %Inh [8]: 48% | %Inh [9]: 0% | %Inh [10]: 0%

CS(=O)(=O)c1cccc(CNc2nc(Nc3ccc4c(c3)[C@@H]3C[C@@H]4CNC3=O)ncc2C(F)(F)F)c1
%Inh [1]: 0% | %Inh [2]: 8% | %Inh [3]: 24% | %Inh [4]: 67% | %Inh [5]: 44% | %Inh [6]: 0% | %Inh [7]: 39% | %Inh [8]: 80% | %Inh [9]: 75% | %Inh [10]: 89%

CC(=O)c1c(-c2ccncc2)[nH]c(-c2ccncc2)c1C [GW493036]
%Inh [1]: 0% | %Inh [2]: 0% | %Inh [3]: 0% | %Inh [4]: 10% | %Inh [5]: 0% | %Inh [6]: 36% | %Inh [7]: 0% | %Inh [8]: 0% | %Inh [9]: 0% | %Inh [10]: 40%

CN1CCN(CCCNc2nccc(-c3c(-c4ccc(F)cc4)nn4cc(C(N)=O)ccc34)n2)CC1 [GW622475]
%Inh [1]: 0% | %Inh [2]: 9% | %Inh [3]: 15% | %Inh [4]: 0% | %Inh [5]: 21% | %Inh [6]: 0% | %Inh [7]: 0% | %Inh [8]: 18% | %Inh [9]: 0% | %Inh [10]: 12%

N#Cc1cccc(C(=O)NC2CCN(c3ccnc(Nc4ccc(F)cc4)n3)C2)c1 (stereo not drawn) [GSK1379708]
%Inh [1]: 0% | %Inh [2]: 0% | %Inh [3]: 0% | %Inh [4]: 0% | %Inh [5]: 16% | %Inh [6]: 0% | %Inh [7]: 0% | %Inh [8]: 0% | %Inh [9]: 0% | %Inh [10]: 17%
